Assay outcomes from PubChem.
MEKK3 PB1 HTS: modulators (inhibitors or enhancers) of MEK5 binding to human MEKK3 PB1 domain; Q99759; 1.4% of 290,000 active; bead-based flow cytometry, Alexa488-MEK5 binding to MEKK3; actives lie on both sides; 0 = blocked by unlabeled MEK5, 100 = vehicle; binding response (% of control), % at 10 µM;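 active = binding response more than 3 SD above or below the average of its plate-row segment, actives on both sides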;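 also: Alexa488 bead fluorescence after subtracting the streptavidin-only scavenger bead signal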
NTR1 ag: agonists of human neurotensin receptor NTR1; P30989; NTR1-U2OS beta-arrestin-GFP spot imaging, agonist mode; activation, % at 20 µM; 0.17% of 330,000 active;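 active = activation at or above 40% of the spot to cytoplasm intensity ratio, with at least 20 cells analyzed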
Target sequence (P30989 whole entry, looked up): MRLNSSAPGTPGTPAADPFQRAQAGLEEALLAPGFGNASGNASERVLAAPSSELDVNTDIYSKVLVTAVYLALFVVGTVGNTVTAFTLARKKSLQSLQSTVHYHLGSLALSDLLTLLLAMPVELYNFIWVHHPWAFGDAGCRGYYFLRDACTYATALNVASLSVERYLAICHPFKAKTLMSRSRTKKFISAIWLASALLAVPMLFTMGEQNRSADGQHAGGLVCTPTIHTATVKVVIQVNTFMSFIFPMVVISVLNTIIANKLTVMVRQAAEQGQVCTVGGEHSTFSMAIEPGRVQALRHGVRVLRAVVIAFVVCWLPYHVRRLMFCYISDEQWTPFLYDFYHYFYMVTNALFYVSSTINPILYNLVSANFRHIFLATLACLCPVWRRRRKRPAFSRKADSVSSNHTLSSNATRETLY
MEKK2 WT-MEK5: raises or lowers MEK5 binding to wildtype human MEKK2 PB1 domain; 1.1% of 290,000 active; Q9Y2U5; bead flow cytometry, Alexa488-MEK5 binding to MEKK2 WT; actives lie on both sides; binding response (% of control), % at 10 µM; in the data active = binding response below about 67% or above about 130%
ANO1 activ: mouse TMEM16A channel activation, primary screen; Q8BHY3; B-score at 10 µM; 0.3% of 340,000 active; HEK293 TMEM16A/YFP-H148Q/I152L, iodide quench fluorescence; active compounds read low;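 active = fluorescence-ratio B-score plate-corrected deviation score at least 3 library SD below zero, with starting fluorescence score within 5 deviations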;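 also: channel opened by trigger with iodide after compound preincubation; score built on the fluorescence ratio of max minus min over baseline; more negative score means more quench and so TMEM16A activation or potentiation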
ANO1 block: inhibitors of mouse TMEM16A calcium-activated chloride channel. Q8BHY3. HEK293 TMEM16A/YFP iodide influx fluorescence, ionomycin. normalized B-score (activity score, 25-100; higher = stronger inhibition) at 10 µM. 1.2% of 310,000 active;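 active = ratio plate-corrected score three or more library SD toward inhibition, starting fluorescence score within five deviations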;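 also: score derived from kinetic fluorescence span divided by baseline fluorescence per well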
MEKK2mut PB1 HTS: signal of MEK5 binding to mutant human MEKK2 PB1 domain. bead flow cytometry, Alexa488-MEK5 binding to MEKK2 mutant. percent response, % at 10 µM. 0.35% of 290,000 active. AID 1530; in the data active = percent response above about 24%, passing the limit was not always enough
MEKK2wt confirm: raises or lowers MEK5 binding to wildtype human MEKK2, retest; shares compounds with MEKK3 PB1 HTS; bead flow cytometry, Alexa488-MEK5 binding to MEKK2 WT; actives lie on both sides; binding response (% of control), % at 10 µM; 2.4% of 5,900 active; AID 1892; in the data active = binding response below about 16% or above about 210%; inactive = in between
MEKK2mut-MEK5: signal of MEK5 binding to mutant human MEKK2, retest. percent response, % at 10 µM. 2% of 5,900 active. AID 1893. bead flow cytometry, Alexa488-MEK5 binding to MEKK2 mutant. shares compounds with MEKK3 PB1 HTS; in the data active = percent response mostly above about 71%, no sharp cut-off; inactive = mostly below about 38%;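 also: higher means compound restores mutant binding toward wildtype level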
MEKK3 confirm: MEKK3-MEK5 PB1 inhibition, single concentration confirmation | binding response (% of control), % at 10 µM | shares compounds with MEKK3 PB1 HTS | 1.8% of 5,900 active | AID 1894 | bead flow cytometry, Alexa488-MEK5 binding to MEKK3; active compounds read low;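 active = binding response below 72% of control, or above a set upper limit, though filed actives all read lower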;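 also: lower values mean stronger disruption of MEK5 binding to MEKK3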
A number is an active result; [ ] = remark or other dose. A selection: hits, their analogues and other compounds. The true share with any hit is near 3.4%.

What do the screens show for `CCCCNC(=S)Nc1ccc(-c2nc3ccc(C)cc3s2)cc1`?
MEKK3 PB1 HTS: 134; NTR1 ag: inactive; MEKK2 WT-MEK5: inactive; ANO1 activ: inactive; ANO1 block: inactive; MEKK2mut PB1 HTS: inactive; MEKK2wt confirm: inactive; MEKK2mut-MEK5: inactive; MEKK3 confirm: inactive

How did Cc1cc(=O)oc2cc(OCc3ccc(C(=O)N4CCN(c5ccccc5)CC4)cc3)ccc12 do in these assays?
MEKK3 PB1 HTS: inactive; NTR1 ag: inactive; MEKK2 WT-MEK5: inactive; ANO1 activ: inactive; ANO1 block: inactive; MEKK2mut PB1 HTS: inactive

How did O=C(CNC(=O)c1ccccc1Cl)NCC(c1cccs1)N1CCOCC1 (centres undefined) do in these assays?
NTR1 ag: inactive; ANO1 activ: inactive; ANO1 block: inactive

What do the screens show for `COc1ccc(NC(=O)C(CCSC)NC(N)=O)cc1Cl` (centres undefined)?
MEKK3 PB1 HTS: inactive; NTR1 ag: inactive; MEKK2 WT-MEK5: inactive; ANO1 activ: inactive; ANO1 block: inactive; MEKK2mut PB1 HTS: inactive

Results for CCCN1C(=O)c2cccc3c(N4CCCCC4)ccc(c23)C1=O ?
MEKK3 PB1 HTS: inactive; MEKK2 WT-MEK5: 60[inhibitor]; ANO1 activ: inactive; ANO1 block: inactive; MEKK2mut PB1 HTS: inactive; MEKK2wt confirm: inactive; MEKK2mut-MEK5: inactive; MEKK3 confirm: inactive

How did Cc1ccc(/C=C2\CCC3=C2OC(N)=C(C#N)C3c2ccc(C)cc2)cc1 (centres undefined) do in these assays?
MEKK3 PB1 HTS: inactive; NTR1 ag: inactive; MEKK2 WT-MEK5: inactive; ANO1 activ: inactive; ANO1 block: inactive; MEKK2mut PB1 HTS: 108; MEKK2wt confirm: inactive; MEKK2mut-MEK5: inactive; MEKK3 confirm: inactive

What do the screens show for `CCCCCCCCCCOC(=O)Cn1c(COc2ccccc2C)[n+](C)c2ccccc21`?
MEKK3 PB1 HTS: inactive; NTR1 ag: inactive; MEKK2 WT-MEK5: 293; ANO1 activ: -4.7; ANO1 block: 100; MEKK2mut PB1 HTS: 141; MEKK2wt confirm: 254; MEKK2mut-MEK5: 150; MEKK3 confirm: inactive

What do the screens show for `Cc1ncc([N+](=O)[O-])n1CC(=O)Nc1cccc(C(F)(F)F)c1`?
MEKK3 PB1 HTS: inactive; NTR1 ag: inactive; MEKK2 WT-MEK5: inactive; ANO1 activ: inactive; ANO1 block: inactive; MEKK2mut PB1 HTS: inactive

Results for Cc1ccc(S(=O)(=O)N2CCCOC2CNC(=O)C(=O)NCc2cccs2)cc1 (centres undefined) ?
MEKK3 PB1 HTS: inactive; NTR1 ag: inactive; MEKK2 WT-MEK5: inactive; ANO1 activ: inactive; ANO1 block: inactive; MEKK2mut PB1 HTS: inactive

What do the screens show for `Cc1c2cnn(CC(=O)NCCCN3CCCCC3C)c(=O)c2c(C)n1Cc1ccccc1` (centres undefined)?
MEKK3 PB1 HTS: inactive; NTR1 ag: inactive; MEKK2 WT-MEK5: 145; ANO1 activ: inactive; ANO1 block: inactive; MEKK2mut PB1 HTS: 28; MEKK2wt confirm: inactive; MEKK2mut-MEK5: inactive; MEKK3 confirm: inactive

Results for CCCN(CC(=O)Nc1ccc(C(N)=O)cc1)CC(=O)Nc1ccc(Cl)cc1Cl ?
MEKK3 PB1 HTS: 134; NTR1 ag: inactive; MEKK2 WT-MEK5: inactive; ANO1 activ: inactive; ANO1 block: inactive; MEKK2mut PB1 HTS: inactive; MEKK2wt confirm: inactive; MEKK2mut-MEK5: inactive; MEKK3 confirm: inactive

Results for CCCCN1C(=O)C2NN=C(C(=O)OC)C2C1=O (centres undefined) ?
MEKK3 PB1 HTS: inactive; NTR1 ag: inactive; MEKK2 WT-MEK5: inactive; ANO1 activ: inactive; ANO1 block: inactive; MEKK2mut PB1 HTS: inactive

How did O=C1CC(c2cccc(Br)c2)C2=C(COC2=O)N1 (centres undefined) do in these assays?
MEKK3 PB1 HTS: inactive; NTR1 ag: inactive; MEKK2 WT-MEK5: inactive; ANO1 activ: inactive; ANO1 block: inactive; MEKK2mut PB1 HTS: inactive

What do the screens show for `CCCn1c(SCC(=O)NC(=O)Nc2ccc(C)cc2C)n[nH]c1=O`?
MEKK3 PB1 HTS: 0.0[inhibitor]; NTR1 ag: inactive; MEKK2 WT-MEK5: -5.0[inhibitor]; ANO1 activ: inactive; ANO1 block: inactive; MEKK2mut PB1 HTS: inactive; MEKK2wt confirm: inactive; MEKK2mut-MEK5: inactive; MEKK3 confirm: inactive

What do the screens show for `CCc1c(C(=O)NC(C)C2CCCO2)csc1C` (centres undefined)?
MEKK3 PB1 HTS: inactive; NTR1 ag: inactive; MEKK2 WT-MEK5: inactive; ANO1 activ: inactive; ANO1 block: inactive; MEKK2mut PB1 HTS: inactive

How did CCCCCCOC(=O)Sc1nc2ccccc2o1 do in these assays?
MEKK3 PB1 HTS: inactive; NTR1 ag: inactive; MEKK2 WT-MEK5: inactive; ANO1 activ: inactive; ANO1 block: inactive; MEKK2mut PB1 HTS: inactive

What do the screens show for `CCOC(=O)c1c(CSc2ccc(CC)cc2)oc2ccc(O)c(CN(C)C)c12`?
MEKK3 PB1 HTS: inactive; NTR1 ag: inactive; MEKK2 WT-MEK5: 153; ANO1 activ: inactive; ANO1 block: 100; MEKK2mut PB1 HTS: 36; MEKK2wt confirm: inactive; MEKK2mut-MEK5: inactive; MEKK3 confirm: inactive

What do the screens show for `O=C(N=Nc1c(O)[nH]c2ccccc12)c1ccc2c(c1)OCO2`?
MEKK3 PB1 HTS: inactive; NTR1 ag: inactive; MEKK2 WT-MEK5: inactive; ANO1 activ: inactive; ANO1 block: inactive; MEKK2mut PB1 HTS: inactive

How did COc1ccc(Nc2cc(C(=O)NCc3ccco3)c3ccccc3n2)c(OC)c1 do in these assays?
MEKK3 PB1 HTS: 133; NTR1 ag: inactive; MEKK2 WT-MEK5: inactive; ANO1 activ: inactive; ANO1 block: inactive; MEKK2mut PB1 HTS: inactive; MEKK2wt confirm: inactive; MEKK2mut-MEK5: inactive; MEKK3 confirm: inactive

Results for CCCOc1ccc(C(CC(=O)O)NC(=O)c2ccc3c(c2)OCO3)cc1 (centres undefined) ?
MEKK3 PB1 HTS: 2.0[inhibitor]; NTR1 ag: inactive; MEKK2 WT-MEK5: 1.0[inhibitor]; ANO1 activ: inactive; ANO1 block: inactive; MEKK2mut PB1 HTS: inactive; MEKK2wt confirm: inactive; MEKK2mut-MEK5: inactive; MEKK3 confirm: inactive

How did COc1cc(NS(=O)(=O)c2ccc(NC(=S)NC(C)=O)cc2)nc(OC)n1 do in these assays?
NTR1 ag: inactive; ANO1 activ: inactive; ANO1 block: inactive

What do the screens show for `Cc1[nH]n(-c2cccc3ccccc23)c(=O)c1/C=N/NC(=O)c1cccc([N+](=O)[O-])c1`?
MEKK3 PB1 HTS: 61.0[inhibitor]; NTR1 ag: inactive; MEKK2 WT-MEK5: inactive; ANO1 activ: inactive; ANO1 block: inactive; MEKK2mut PB1 HTS: inactive; MEKK2wt confirm: inactive; MEKK2mut-MEK5: inactive; MEKK3 confirm: inactive

How did CCN(CC(=O)Nc1ccc(Cl)c(C(F)(F)F)c1)CC(=O)NC1CCS(=O)(=O)C1 (centres undefined) do in these assays?
MEKK3 PB1 HTS: inactive; NTR1 ag: inactive; MEKK2 WT-MEK5: inactive; ANO1 activ: inactive; ANO1 block: inactive; MEKK2mut PB1 HTS: inactive
